Results reported in PubChem BioAssay.

Assay: growth modulation of vineyard yeast isolate – strain RM11-1a, OD600, basal, 24 h, primary screen (AID 1177);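 further: cultures grown under basal conditions with no added stressor; test concentration not given here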
Conditions: S. cerevisiae RM11-1a growth, OD600, 24 h; higher = more signal, called active from +8 up or from −8 down

z-score, inactive:
COC(=O)[C@@]1(Cc2ccc(F)cc2)[C@H]2c3cc(C(=O)N(C)C)n(CCc4ccc(O)c(O)c4)c3C[C@H]2CN1C(=O)c1ccccc1 0.232
CCOC(=O)C1=CC[C@@H](c2ccc(OC)cc2)N(S(=O)(=O)c2ccc(C)cc2)[C@H]1c1ccc(C)cc1 -0.187
[N-]=[N+]=NCc1ccccc1[C@@H]1OC(c2ccc(OCCCO)cc2)=N[C@]1(Cc1ccccc1N=[N+]=[N-])C(=O)O 0.783
COC(=O)[C@@]1(Cc2ccccc2)[C@H]2c3cc(C(=O)N(C)C)n(CCSC(=N)N)c3C[C@H]2CN1C(=O)c1ccccc1 0.0986
Cc1ccc(S[C@]2(C(=O)NC(C)C)CC(=O)N(C3CCCCC3)[C@@H]2c2ccc(CO)cc2I)cc1 1.16
COC(=O)C(CC#Cc1ccc2c(c1)[C@]1(C(=O)N2)[C@H](C(=O)N2CCc3cc(OC)c(OC)cc3C2)[C@H]2C(=O)O[C@H](c3ccccc3)[C@H](c3ccccc3)N2[C@@H]1c1ccccc1OCCO)C(=O)OC 2.83
C=CC[C@@]12N=C(c3ccc(OCCCO)cc3)O[C@@H]1c1ccccc1N(CCC)C2=O 0.829
CCC(CC)C(O)C1C=CC2C(=O)N(c3ccccc3)C(=O)C2N1Nc1ccccc1F (stereo unspecified) -0.0886
C=C(COC)/C(=C/C[C@H](OC(C)=O)c1ccccc1OCCO)c1cc(C(=O)OC)ccc1OC 0.0505
CN(C)CCCC[C@@H]1NC(=O)[C@@H]2C[C@H](C(=O)NCCCCCN)[C@H](c3cccc(OCCO)c3)N2C1=O -2.59
COC(=O)C[C@H]1O[C@@]2(C[C@@H]1[Si](C)(C)C)C(=O)N(C)c1ccccc12 -3.42
NC(=O)N1C(=O)C2C(C1=O)C1C=C(CCCO)C2C(C2CC2)N1Cc1sc2ccccc2c1Cl (stereo unspecified) 0.269
CCOC(=O)C1=CCC(c2cc3ccccc3[nH]2)N(CCN2CC(C(=O)OCC)=CCC2c2cc3ccccc3[nH]2)C1 (stereo unspecified) 0.614
COCC(=C=CC[C@H](O)c1ccccc1OCCO)C[C@H](O)COCc1ccccc1 -0.482
COc1ccc([Si](C)(C)[C@@H]2[C@@H](CC(=O)N3CCC[C@H]3CO)O[C@]3(C(=O)N(Cc4ccc(N5CCOC5=O)cc4)c4ccccc43)[C@H]2C)cc1 -0.975
C=C(CCCC)C(=O)CC[C@H](OC(=O)c1ccccc1-c1ccccc1C(=O)O)c1ccc(OCCO)cc1 0.152
COC(=O)[C@@]1(Cc2ccc(F)cc2)[C@H]2c3cc(C(=O)N4CCCC4)n(Cc4ccccn4)c3C[C@H]2CN1C(=O)c1ccccc1 0.938
O=C1NC(=O)C2C1C=CC(C(O)c1ccc([N+](=O)[O-])cc1)N2Nc1ccccn1 (stereo unspecified) 0.485
CCCC#C[Si](O[C@H](CC)c1cn(Cc2ccccc2)nn1)(C(C)C)C(C)C -0.0787
COCCCNC(=O)[C@@]1(CCC(=O)OC(C)(C)C)COC(c2ccc(OCCCO)cc2)=N1 -0.561
C=C(CCCC)/C(=C/C[C@H](OC(C)=O)c1cccc(OCCO)c1)c1cnc2ccccc2c1 1.75
CN(C)C(=O)[C@]1(Cc2ccccc2)N=C(c2ccc(OCCCO)cc2)O[C@@H]1c1ccccc1CN=[N+]=[N-] 0.22
Cc1ccc(S[C@]2(C(=O)NCc3ccccc3)CC(=O)N(Cc3ccccc3C(F)(F)F)[C@@H]2c2ccc(CO)cc2)cc1 -1.38
CCCN1C(=O)[C@]2(CCC(=O)OC(C)(C)C)N=C(c3ccc(OCCCO)cc3)O[C@@H]2c2ccccc21 0.654
C[N+](C)(C)CCCC[C@@H]1NC(=O)[C@H]2C[C@@H](C(=O)NCCCCCNC(=O)CS)[C@@H](c3cccc(OCCO)c3)N2C1=O -1.13
CO[C@H]1O[C@H](CO)[C@@H](OC(=O)Nc2ccccc2-c2ccccc2)[C@H](OC(=O)Nc2ccccc2)[C@H]1OC(=O)Nc1ccccc1 2.81
CC(C)=C1C(=O)C(c2ccccc2)=C2CN3C(=O)N(CCc4ccccc4)C(=O)[C@]3(C)[C@H]21 0.119
C[C@]1(C(=O)O)c2ccccc2C(=O)N(Cc2cc(F)cc(C(F)(F)F)c2)[C@H]1c1ccc(CO)cc1 -1.33
CN(C)CCCNC(=O)[C@@]1(Cc2ccccc2I)c2ccccc2C(=O)N(C2CCCCC2)[C@H]1c1ccc(CO)cc1 0.996
C#CCN1[C@@H](Cc2ccccc2)C(=O)O[C@H](Cc2ccccc2)[C@@H]1/C=C/C1CC1 0.0761
CCCc1cc2c(n1CCc1ccc(Cl)cc1)C(C)C1CN(C(=O)c3ccccc3)C(C)(C(=O)OC)C21 (stereo unspecified) 1.09
CN1C(=O)[C@@H]2[C@@H](CC(COc3ccccc3)=C3[C@@H](CCc4ccccc4)OB(O)C[C@@H]32)C1=O -0.0646
CC(C)(C)OC(=O)CC[C@]1(C(=O)NCC(O)CO)N=C(c2ccc(OCCCO)cc2)O[C@H]1c1ccccc1N=[N+]=[N-] (stereo partly specified) -0.134
COc1ccc([Si](C)(C)[C@H]2[C@H](CC(=O)N3CCC[C@H]3CO)O[C@@]3(C(=O)N(Cc4ccc(N5CCCCC5=O)cc4)c4ccccc43)[C@@H]2C)cc1 1.57
C=CCOC(=O)[C@H]1[C@@H]2C(=O)O[C@@H](c3ccccc3)[C@@H](c3ccccc3)N2[C@@H](c2ccc(OCCOC(=O)[C@@H]3C[C@@H]4C(=O)N[C@@H](CCCC[N+](C)(C)C)C(=O)N4[C@@H]3c3ccc(O)cc3)cc2)[C@]12C(=O)Nc1ccc(I)cc12 2.46
O=C(NCc1ccc(F)cc1)[C@H]1C[C@H]2C(=O)N3CCC[C@H]3C(=O)N2[C@H]1c1ccc(O)cc1 -0.795
